Results reported in PubChem BioAssay (NCI).
Compounds without any hit were thinned out: in the full panel of roughly 83,000, 20% have a hit.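 The endpoint reported here, percent growth, reads 100 for growth as untreated, 0 for no net growth and -100 for all cells dead.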 Unmarked numbers belong to inactive results. Activity calls are given as the source filed them. How the source made its calls: active means growth percent below 10; inactive means the rest.

tested on: MDA-MB-468 breast; assay: NCI-60 one-dose screen, 48 h (100 = growth as untreated, 0 = no growth, -100 = all killed); details: 10 µM unless noted

SMILES	growth
Cc1cc2nc(CS)[nH]c2cc1C	85.2%
Cc1c(-c2ccc(O)cc2)n(Cc2ccc(OCCN3CCCCCC3)cc2)c2ccc(O)cc12	74%
CN(C)C(=S)Sc1ccc([N+](=O)[O-])cc1[N+](=O)[O-]	-78.7% (active)
COC(=O)CCC1=C(C)C2=NC1=CC1=NC(=CC3=NC(=Cc4[nH]c(/c(=C(/C)O)c4C)=C2)C(C(C)=O)=C3C)C(C)=C1CCC(=O)OC	108%
O=C(CCc1nnco1)c1nc2ccc([N+](=O)[O-])cc2[nH]1	113%
CN(C)c1nc2c(N)ncnc2n1C1OC(CO)C(O)C1O (configuration not stated)	102%
COc1ccc(Oc2nc(Nc3ccc(N4CCOCC4)cc3)ncc2NC(=O)c2cc(OC)cc(OC)c2)cc1	86.6%
CC1OC(n2c3ccccc3c3c4c(c5c6ccccc6[nH]c5c32)C(=O)N(CCN2CCCC2)C4=O)CC(O)C1O (configuration not stated)	26.2%
Cc1nc2c3c(-c4ccccc4)c(-c4ccccc4)oc3ncn2n1	93.9%
CCCCCCCCCCCCCCCCCCOc1ccccc1CC(=O)NCC[N+](C)(C)C	19%
CC1=C(C(=O)OCC2CCN(C(=O)OC(C)(C)C)CC2)[C@H](c2cccc(Br)c2)C2=C(CC(C)(C)CC2=O)N1	29.7%
CC1=NN(c2ccccc2)C(=O)C1C(=O)c1ccccc1 (configuration not stated)	83.4%
CN(C)c1ccc(-c2c(C#N)c(N)nn2C(=O)c2ccc(NC(=O)c3ccccn3)cc2)cc1	119%
Cc1cc(Nc2nc(N3CCOCC3)nc3ccccc23)n[nH]1	55.9%
CCCCC(=O)c1ccc(OC)cc1	85.2%
CN1CCN(S(=O)(=O)O[C@@H]2C(=O)N(c3cc4c5ccccc5ccc4c4ccccc34)[C@H]2c2ccc(F)cn2)CC1	90.8%

SMILES	growth
COc1ccc(-c2nc(SCCC(C)C)nc(Nc3ccc(F)c(Cl)c3)c2C#N)cc1	71.5%
Cn1c2c(c3ccc(-c4ccn[nH]4)cc3c1=O)C(=O)c1ccccc1-2	46.2%
CN1CCC(n2cc(Nc3ncc4c(=O)n(-c5c(Cl)cccc5Cl)cc(Br)c4n3)cn2)CC1	12.7%
Clc1ccc(-c2nc(-c3cccs3)no2)c(Cl)c1	8.37% (active)
CC(C)=CCC[C@](C)(O)[C@H]1CC[C@]2(C)[C@@H]1CC[C@@H]1[C@@]3(C)CC/C(=N/O)C(C)(C)[C@@H]3CC[C@]12C	-26.3% [100 µM] (active)
CCN(CC)c1ccc(/C=N/NC(=O)c2ccc(Nc3ccnc(C(F)(F)F)c3)cc2)c(O)c1	8.37% (active)
O=C(Nc1cc([N+](=O)[O-])c2[nH]c(=O)c3ccccc3c2c1)C(F)(F)F	-15.2% (active)
CC1(C)CC[C@]2(C(=O)O)CC[C@]3(C)C(=CCC4[C@@]5(C)C[C@@H](O)[C@@H]6OC(c7ccccc7O)OC[C@@]6(C)C5CC[C@]43C)C2C1 (some centres not stated)	69.4%
COc1ccc(C(=O)c2cc3c(N)c(C(=O)Nc4cccc(Cl)c4)sc3nc2C)cc1	10.5%
COc1ccc(CCN2C(=O)CCSC2=S)cc1OC	19.8%
CCCCCN1C=C/C(=C\C(=O)N(C)c2ccc(Oc3ccccc3)cc2)c2ccccc21	22.3%
COc1ccc(CNc2c3ccccc3nc3ccccc23)c(OC)c1	4.83% (active)
COc1cc(/C=C\c2cc(OC)c(OC)c(OC)c2)cc(NS(=O)(=O)c2ccc(Cl)cc2)c1OC	19.1%
Cc1ccc(/C=C2/C(=O)N(C)c3ccc(S(=O)(=O)Nc4ccc(C(C)(C)C)cc4)cc32)s1	63.1%
CCCCC/C=C/CCC(=O)N[C@H]1[C@H](Oc2c3cc4cc2Oc2ccc(cc2Cl)[C@@H](O[C@@H]2O[C@H](CO)[C@@H](O)[C@H](O)[C@H]2NC(C)=O)[C@@H]2NC(=O)[C@H](NC(=O)[C@@H]4NC(=O)[C@H]4NC(=O)[C@@H](Cc5ccc(c(Cl)c5)O3)NC(=O)[C@@H](N)c3ccc(O)c(c3)Oc3cc(O)cc4c3)c3ccc(O)c(c3)-c3c(O[C@H]4O[C@H](CO)[C@@H](O)[C@H](O)[C@@H]4O)cc(O)cc3[C@H](C(=O)O)NC2=O)O[C@H](CO)[C@H](O)[C@@H]1O	110%
O=C1CN(CCN2CC(=O)N(Cc3ccccc3)C(=O)C2)CC(=O)N1Cc1ccccc1	107%
